Results filed as inconclusive are left out. A call without a number means that no potency is given here. Calls of active or inactive are those of the source. Calls follow the shape of the dose curve; as a rule, active = well fitted curve in the direction sought with a large enough effect; inconclusive = small, poorly fitted or top-dose-only effect, or another doubt; inactive = no such curve, though single readings can be large; an effect the other way counts as inactive or inconclusive.
Columns and labels:
[1] = qHTS of pediatric cancer cell lines to identify multiple opportunities for drug repurposing: Primary screen for Rh41 cells (AID 1347108); also: nearly all actives have a fitted effect of over 70% in size
Method in brief: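 Cells plated at 500-1,000/well in growth medium, compounds added after 5 h. MIPE tested at 11 points (from 0.78 nM), NPC at 8 points (from 0.59 nM). CellTiter-Glo luminescence after 48 h; concentration-response curves from primary screen.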

[2] = qHTS of pediatric cancer cell lines to identify multiple opportunities for drug repurposing: Confirmatory screen for NB1643 cells (AID 1347109); also: nearly all actives have a fitted effect of over 45% in size
Method in brief: (§1)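 Cells (500-1,000/well) rested 5 h, then received compounds for 48 h; metabolically active cells were measured by CellTiter-Glo luminescence. Final concentrations spanned up to 46 µM (MIPE, 11-point) or 0.59 nM-46 µM (NPC, 8-point) in primary screens, 11-point in follow-ups.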

[3] = qHTS of pediatric cancer cell lines to identify multiple opportunities for drug repurposing: Confirmatory screen for SK-N-MC cells (AID 1347111);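 also: cells exposed to compound for 48 h before the readout; nearly all actives have a fitted effect of over 70% in size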
Method in brief: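 Seed 500-1,000 cells/well; rest 5 h at 37 degrees C. Pin-transfer compounds, 11-point titration. Incubate 48 h. Add CellTiter-Glo, 15 min RT, read luminescence.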

[4] = qHTS of pediatric cancer cell lines to identify multiple opportunities for drug repurposing: Confirmatory screen for BT-12 cells (AID 1347112); also: nearly all actives have a fitted effect of over 55% in size
Method in brief: as §1

[5] = qHTS of pediatric cancer cell lines to identify multiple opportunities for drug repurposing: Confirmatory screen for LAN-5 cells (AID 1347113); also: nearly all actives have a fitted effect of over 65% in size
Method in brief: as §1

[6] = qHTS of pediatric cancer cell lines to identify multiple opportunities for drug repurposing: Confirmatory screen for DAOY cells (AID 1347114); also: nearly all actives have a fitted effect of over 65% in size
Method in brief: (§2)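 Viability measured as metabolically active cells via CellTiter-Glo luminescence following 48 hours of compound exposure, 11-point dilutions in confirmatory testing. 500-1,000 cells/well plated 5 hours before dosing; controls were DMSO and 2.3 µM bortezomib.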

[7] = qHTS of pediatric cancer cell lines to identify multiple opportunities for drug repurposing: Confirmatory screen for SJ-GBM2 cells (AID 1347116); also: nearly all actives have a fitted effect of over 60% in size
Method in brief: as §2

[8] = qHTS of pediatric cancer cell lines to identify multiple opportunities for drug repurposing: Confirmatory screen for BT-37 cells (AID 1347117); also: nearly all actives have a fitted effect of over 55% in size
Method in brief: as §1

[9] = qHTS of pediatric cancer cell lines to identify multiple opportunities for drug repurposing: Confirmatory screen for TC32 cells (AID 1347118);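 also: cells exposed to compound for 48 h before the read; nearly all actives have a fitted effect of over 65% in size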
Method in brief: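 TC32 cells, 500-1,000/well in growth medium, compound-treated 48 h at 37 °C; viability from CellTiter-Glo luminescence. Primary screen: MIPE 11-point (0.78 nM–46 µM final), NPC 8-point (0.59 nM–46 µM final); confirmatory at 11-point dilutions.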

[10] = qHTS of pediatric cancer cell lines to identify multiple opportunities for drug repurposing: Confirmatory screen for MG 63 (6-TG R) cells (AID 1347119); also: nearly all actives have a fitted effect of over 55% in size
Method in brief: as §1

[11] = qHTS of pediatric cancer cell lines to identify multiple opportunities for drug repurposing: Confirmatory screen for control Hh wild type fibroblast cells (AID 1347121); also: nearly all actives have a fitted effect of over 70% in size
Method in brief: as §1

[12] = qHTS of pediatric cancer cell lines to identify multiple opportunities for drug repurposing: Confirmatory screen for U-2 OS cells (AID 1347122); also: nearly all actives have a fitted effect of over 65% in size
Method in brief: as §1

[13] = qHTS of pediatric cancer cell lines to identify multiple opportunities for drug repurposing: Confirmatory screen for Rh41 cells (AID 1347123); also: nearly all actives have a fitted effect of over 60% in size
Method in brief: as §1

[14] = qHTS of pediatric cancer cell lines to identify multiple opportunities for drug repurposing: Confirmatory screen for Rh18 cells (AID 1347125); also: nearly all actives have a fitted effect of over 55% in size
Method in brief: as §1

[15] = qHTS of pediatric cancer cell lines to identify multiple opportunities for drug repurposing: Confirmatory screen for Rh30 cells (AID 1347126); also: nearly all actives have a fitted effect of over 55% in size
Method in brief: as §1

[16] = qHTS of pediatric cancer cell lines to identify multiple opportunities for drug repurposing: Confirmatory screen for OHS-50 cells (AID 1347128)
Method in brief: as §1

[17] = qHTS of pediatric cancer cell lines to identify multiple opportunities for drug repurposing: Confirmatory screen for SK-N-SH cells (AID 1347129);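 also: cells exposed to compound for 48 h before viability read; nearly all actives have a fitted effect of over 60% in size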
Method in brief: as §1

[18] = qHTS of pediatric cancer cell lines to identify multiple opportunities for drug repurposing: Confirmatory screen for A673 cells (AID 1347110)
Method in brief: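 Viability was read as ATP luminescence (CellTiter-Glo) after 48 h of compound exposure at 37 C in A673 cells seeded at 500-1,000/well. Titrations reached 46 uM final, with 11 points in the confirmatory screen. Concentration-response curves were fitted directly.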

[19] = qHTS of pediatric cancer cell lines to identify multiple opportunities for drug repurposing: Confirmatory screen for NB-EBc1 cells (AID 1347115);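 also: cells exposed to compound for 48 h before the viability read; nearly all actives have a fitted effect of over 45% in size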
Method in brief: as §1

[20] = target: N-terminal Xaa-Pro-Lys N-methyltransferase 1 (Homo sapiens) (UniProt Q9BV86); assay: qHTS Assay for Inhibitors of N-terminal methyltransferase 1 (NTMT1): LOPAC validation of the NTMT1 SAHH-coupled ThioGlo3 Assay (AID 1347143);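 also: SAH from peptide methylation measured as thiol fluorescence via SAHH coupling and ThioGlo3; nearly all actives have a fitted effect of over 70% in size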
N-terminal Xaa-Pro-Lys N-methyltransferase 1 (Homo sapiens), sequence (Q9BV86 whole entry, looked up): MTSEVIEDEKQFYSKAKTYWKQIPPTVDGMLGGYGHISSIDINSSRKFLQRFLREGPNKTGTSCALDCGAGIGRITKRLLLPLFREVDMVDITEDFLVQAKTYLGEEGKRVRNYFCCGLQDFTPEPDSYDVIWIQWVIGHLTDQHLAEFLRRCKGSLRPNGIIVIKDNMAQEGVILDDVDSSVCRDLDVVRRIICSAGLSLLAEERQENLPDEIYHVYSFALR
Method in brief: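 NTMT1 125nM + cpds (various conc.), 1 min RT; add SAM 100uM/SAHH 10uM/ThioGlo3 15uM (addition mix). SAHH-coupled thiol detection, Ex340/Em450, t0 and 30 min RT; signal normalized to background. LOPAC 1280-cpd pilot.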
Potency is read from the fitted curve at half-maximal effect.

COc1cc2ncnc(Nc3ccc(F)c(Cl)c3)c2cc1OCCCN1CCOCC1
Potency [1]: 17.1 µM (active)
Potency [2]: 38 µM (active)
Potency [3]: 33.9 µM (active)
Potency [4]: 42.7 µM (active)
Potency [5]: 33.9 µM (active)
Potency [6]: 38 µM (active)
Potency [7]: 2.4 µM (active)
Potency [8]: 13.5 µM (active)
Potency [9]: 33.9 µM (active)
Potency [10]: 67.6 µM (active)
Potency [11]: 47.9 µM (active)
Potency [12]: 26.9 µM (active)
Potency [13]: 26.9 µM (active)
Potency [14]: 38 µM (active)
Potency [15]: 8.51 µM (active)
Potency [16]: 38 µM (active)
Potency [17]: 34 µM (active)

O=C(NCc1ccncc1)C12C[C@H]3C[C@@H](C1)CC(c1ccc(Cl)cc1)(C3)C2
Potency [1]: 23.5 µM (active)
Potency [18]: 9.27 µM (active)
Potency [3]: 9.27 µM (active)
Potency [4]: 26.1 µM (active)
Potency [6]: 13.1 µM (active)
Potency [8]: 20.8 µM (active)
Potency [9]: 9.27 µM (active)
Potency [11]: inactive
Potency [12]: 26.1 µM (active)
Potency [13]: 14.7 µM (active)
Potency [14]: inactive
Potency [16]: 13.1 µM (active)
Potency [17]: inactive

COc1cccc(-c2cc(=O)c3ccccc3o2)c1N
Potency [1]: inactive
Potency [2]: inactive
Potency [4]: inactive
Potency [6]: inactive
Potency [19]: inactive
Potency [8]: inactive
Potency [9]: 20.8 µM (active)
Potency [10]: inactive
Potency [11]: inactive
Potency [12]: inactive
Potency [14]: inactive
Potency [16]: inactive

CCCCC1C(=O)N(c2ccccc2)N(c2ccccc2)C1=O
Potency [1]: inactive
Potency [20]: inactive

CC(C)n1nc(-c2ccc3oc(N)nc3c2)c2c(N)ncnc21
Potency [1]: 0.0235 µM (active)
Potency [18]: 0.147 µM (active)
Potency [3]: 0.0737 µM (active)
Potency [4]: 0.117 µM (active)
Potency [5]: 0.131 µM (active)
Potency [6]: 5.85 µM (active)
Potency [7]: 0.165 µM (active)
Potency [8]: 0.0369 µM (active)
Potency [9]: 0.0465 µM (active)
Potency [10]: 0.0465 µM (active)
Potency [12]: 0.0928 µM (active)
Potency [13]: 0.0293 µM (active)
Potency [14]: 1.65 µM (active)
Potency [15]: 0.293 µM (active)
Potency [16]: 3.69 µM (active)
Potency [17]: 0.59 µM (active)

O=C1NC(=O)C(=Cc2ccc3c(c2)OC(F)(F)O3)S1
Potency [1]: inactive
Potency [2]: inactive
Potency [4]: inactive
Potency [5]: inactive
Potency [6]: 26.1 µM (active)
Potency [19]: inactive
Potency [7]: inactive
Potency [8]: inactive
Potency [11]: inactive
Potency [13]: inactive
Potency [14]: inactive
Potency [15]: inactive
Potency [16]: inactive
Potency [17]: inactive

CC=C(C)C(=O)O[C@H]1C(C)=C[C@]23C(=O)[C@@H](C=C(CO)[C@@H](O)[C@]12O)[C@H]1[C@@H](C[C@H]3C)C1(C)C
Potency [2]: inactive
Potency [4]: inactive
Potency [19]: inactive
Potency [7]: inactive
Potency [8]: inactive
Potency [11]: inactive
Potency [12]: 0.0233 µM (active)
Potency [13]: 13.1 µM (active)
Potency [14]: inactive
Potency [17]: inactive

O=c1cc(-c2ccc(O)cc2)oc2cc(O)cc(O)c12
Potency [5]: inactive
Potency [6]: inactive
Potency [7]: inactive
Potency [11]: inactive
Potency [12]: inactive
Potency [13]: inactive
Potency [17]: inactive
Potency [20]: 89.1 µM (active)

Cc1cc(OCCCc2c(C(=O)O)n(Cc3cccnc3)c3c(-c4c(COc5ccc(N6CCN([S+](C)(=O)[O-])CC6)cc5)nn(C)c4C)cccc23)cc(C)c1Cl
Potency [2]: 16.5 µM (active)
Potency [3]: 20.8 µM (active)
Potency [19]: inactive
Potency [8]: 18.5 µM (active)
Potency [12]: 2.61 µM (active)
Potency [13]: 1.04 µM (active)
Potency [17]: inactive

CC1=C(/C=C/C(C)=C/C=C/C(C)=C/C(=O)Nc2ccc(O)cc2)C(C)(C)CCC1
Potency [1]: 9.44 µM (active)
Potency [20]: inactive

CC(C)(C(=O)NCC(F)(F)C(F)(F)F)C(=O)N[C@@H]1C(=O)Nc2ccccc2-c2ccccc21
Potency [2]: inactive
Potency [18]: inactive
Potency [4]: inactive
Potency [5]: inactive
Potency [6]: inactive
Potency [19]: inactive
Potency [7]: inactive
Potency [10]: inactive
Potency [11]: inactive
Potency [12]: inactive
Potency [14]: inactive
Potency [15]: inactive
Potency [16]: inactive

O=C1NCC2(CCN(CCc3ccccc3)CC2)O1
Potency [1]: inactive
Potency [20]: inactive

CCN(CC)CCNC(=O)c1ccc(N)cc1
Potency [1]: inactive
Potency [20]: inactive

CC(=O)c1ccc(S(=O)(=O)NC(=O)NC2CCCCC2)cc1
Potency [1]: inactive
Potency [20]: inactive

CC(C)(C)c1ccc(C(O)CCCN2CCC(C(O)(c3ccccc3)c3ccccc3)CC2)cc1 (stereo unspecified)
Potency [1]: inactive
Potency [20]: inactive

Oc1ccc(C2CCN(c3ccnc4ccccc34)CC2)cc1O
Potency [2]: 16.5 µM (active)
Potency [18]: 2.61 µM (active)
Potency [3]: 18.5 µM (active)
Potency [4]: 13.1 µM (active)
Potency [6]: 5.85 µM (active)
Potency [19]: 14.7 µM (active)
Potency [7]: 1.17 µM (active)
Potency [9]: 9.27 µM (active)
Potency [10]: 2.33 µM (active)
Potency [11]: 7.37 µM (active)
Potency [12]: 2.93 µM (active)
Potency [13]: 5.85 µM (active)
Potency [14]: inactive
Potency [17]: 20.9 µM (active)

O=C(O)CCc1nc(-c2ccccc2)c(-c2ccccc2)o1
Potency [1]: inactive
Potency [20]: inactive

CC(=NNC(=S)N1CCC1)c1ccccn1
Potency [2]: inactive
Potency [18]: 23.3 µM (active)
Potency [3]: inactive
Potency [4]: inactive
Potency [5]: inactive
Potency [19]: inactive
Potency [7]: inactive
Potency [8]: inactive
Potency [9]: inactive
Potency [10]: inactive
Potency [11]: inactive
Potency [14]: inactive
Potency [16]: inactive

Source: PubChem BioAssay (NCATS)
